# Measurements reported in PubChem BioAssay.
# Active and inactive are the calls of the source.
# How the values were obtained:
# [1] = system: PRMT1 (protein arginine N-methyltransferase 1); assay: PRMT1 binders on small-molecule microarrays, primary screen, biochemical, small-molecule microarray, 635 nm fluorescence (AID 1088); details: small-molecule microarray binding, higher = more signal;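 also: binding of Prmt1 protein to compounds spotted on small-molecule microarray slides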
# [2] = yeast growth modulation, basal conditions, primary screen, YJM789 clinical isolate, OD600, 24 h (AID 1089);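 also: growth of clinical yeast isolate S. cerevisiae YJM 789 seeded 1000 cells per well; test concentration not given here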; details: S. cerevisiae YJM789 growth, higher = more signal, called active from +8 up or from −8 down
# [3] = fission yeast growth modulation, primary screen, strain 972, OD600, 24 h, no modulator (AID 1090);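 also: basal condition with compound alone and no growth modifier present; test concentration not given here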; details: S. pombe 972 growth, higher = more signal, called active from +8 up or from −8 down
# [4] = S. cerevisiae growth modulation with rapamycin, primary screen, strain BY4716, OD600, 96 h (AID 1091); details: higher = more signal, called active from +8 up or from −8 down; also: test concentration not given here
# [5] = target: Torsin-1A-interacting protein 2 (Homo sapiens) (UniProt Q8NFQ8); assay: LULL1 binders on small-molecule microarray, primary screen, cell lysate, human LULL1 lysate, 635/667 nm fluorescence (AID 1092); details: hLULL1 lysate binding, 635 nm fluorescence, higher = more signal;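 also: probe is lysate of COS7 cells overexpressing human LULL1; score merges per-feature 667 nm fluorescence with signal-to-noise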
# Chain of Torsin-1A-interacting protein 2 (Homo sapiens) (Q8NFQ8 whole entry, looked up): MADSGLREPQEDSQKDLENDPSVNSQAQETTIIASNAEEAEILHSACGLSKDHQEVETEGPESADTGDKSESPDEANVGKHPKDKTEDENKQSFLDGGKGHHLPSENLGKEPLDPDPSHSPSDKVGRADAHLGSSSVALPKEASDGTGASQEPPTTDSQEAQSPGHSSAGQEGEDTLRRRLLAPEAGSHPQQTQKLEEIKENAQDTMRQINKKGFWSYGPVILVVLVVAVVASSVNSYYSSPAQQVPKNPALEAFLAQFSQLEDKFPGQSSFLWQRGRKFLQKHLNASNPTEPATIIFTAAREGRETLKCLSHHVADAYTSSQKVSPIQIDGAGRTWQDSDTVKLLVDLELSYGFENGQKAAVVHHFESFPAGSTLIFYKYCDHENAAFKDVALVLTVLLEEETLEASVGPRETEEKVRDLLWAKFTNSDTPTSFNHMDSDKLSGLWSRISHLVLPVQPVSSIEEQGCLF
# [6] = E. coli growth modulation, two-sided OD650, primary screen, E. coli filamentation project, strain DRC41, 24 h (AID 1093); details: OD650, 24 h, higher = more signal, called active from +8 up or from −8 down;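 also: MC1000 strain lacking acrAB efflux and sulA so SOS filamentation is blocked; test concentration not given here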
# [7] = small-molecule microarray binders of probe aLefty2, primary screen, biochemical, biotinylated probe, 635/667 nm fluorescence (AID 1094); details: higher = more signal;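 also: score merges spot fluorescence near 667 nm with spot signal-to-noise ratio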
# [8] = system: Noggin (protein binding on small-molecule microarray); assay: Noggin binders on small-molecule microarray, primary screen, biochemical, 635/667 nm fluorescence (AID 1095); details: 635 nm fluorescence, higher = more signal;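 also: score merges 667 nm feature fluorescence with signal to noise over triplicate slides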
# [9] = target: Neurogenic locus notch homolog protein 3 (Homo sapiens) (UniProt Q9UM47); assay: NOTCH3 binders on small-molecule microarray, primary screen, biochemical, 635/667 nm fluorescence (AID 1096); details: NOTCH3 binding, 635 nm fluorescence, higher = more signal
# Chain of Neurogenic locus notch homolog protein 3 (Homo sapiens) (Q9UM47 whole entry, looked up): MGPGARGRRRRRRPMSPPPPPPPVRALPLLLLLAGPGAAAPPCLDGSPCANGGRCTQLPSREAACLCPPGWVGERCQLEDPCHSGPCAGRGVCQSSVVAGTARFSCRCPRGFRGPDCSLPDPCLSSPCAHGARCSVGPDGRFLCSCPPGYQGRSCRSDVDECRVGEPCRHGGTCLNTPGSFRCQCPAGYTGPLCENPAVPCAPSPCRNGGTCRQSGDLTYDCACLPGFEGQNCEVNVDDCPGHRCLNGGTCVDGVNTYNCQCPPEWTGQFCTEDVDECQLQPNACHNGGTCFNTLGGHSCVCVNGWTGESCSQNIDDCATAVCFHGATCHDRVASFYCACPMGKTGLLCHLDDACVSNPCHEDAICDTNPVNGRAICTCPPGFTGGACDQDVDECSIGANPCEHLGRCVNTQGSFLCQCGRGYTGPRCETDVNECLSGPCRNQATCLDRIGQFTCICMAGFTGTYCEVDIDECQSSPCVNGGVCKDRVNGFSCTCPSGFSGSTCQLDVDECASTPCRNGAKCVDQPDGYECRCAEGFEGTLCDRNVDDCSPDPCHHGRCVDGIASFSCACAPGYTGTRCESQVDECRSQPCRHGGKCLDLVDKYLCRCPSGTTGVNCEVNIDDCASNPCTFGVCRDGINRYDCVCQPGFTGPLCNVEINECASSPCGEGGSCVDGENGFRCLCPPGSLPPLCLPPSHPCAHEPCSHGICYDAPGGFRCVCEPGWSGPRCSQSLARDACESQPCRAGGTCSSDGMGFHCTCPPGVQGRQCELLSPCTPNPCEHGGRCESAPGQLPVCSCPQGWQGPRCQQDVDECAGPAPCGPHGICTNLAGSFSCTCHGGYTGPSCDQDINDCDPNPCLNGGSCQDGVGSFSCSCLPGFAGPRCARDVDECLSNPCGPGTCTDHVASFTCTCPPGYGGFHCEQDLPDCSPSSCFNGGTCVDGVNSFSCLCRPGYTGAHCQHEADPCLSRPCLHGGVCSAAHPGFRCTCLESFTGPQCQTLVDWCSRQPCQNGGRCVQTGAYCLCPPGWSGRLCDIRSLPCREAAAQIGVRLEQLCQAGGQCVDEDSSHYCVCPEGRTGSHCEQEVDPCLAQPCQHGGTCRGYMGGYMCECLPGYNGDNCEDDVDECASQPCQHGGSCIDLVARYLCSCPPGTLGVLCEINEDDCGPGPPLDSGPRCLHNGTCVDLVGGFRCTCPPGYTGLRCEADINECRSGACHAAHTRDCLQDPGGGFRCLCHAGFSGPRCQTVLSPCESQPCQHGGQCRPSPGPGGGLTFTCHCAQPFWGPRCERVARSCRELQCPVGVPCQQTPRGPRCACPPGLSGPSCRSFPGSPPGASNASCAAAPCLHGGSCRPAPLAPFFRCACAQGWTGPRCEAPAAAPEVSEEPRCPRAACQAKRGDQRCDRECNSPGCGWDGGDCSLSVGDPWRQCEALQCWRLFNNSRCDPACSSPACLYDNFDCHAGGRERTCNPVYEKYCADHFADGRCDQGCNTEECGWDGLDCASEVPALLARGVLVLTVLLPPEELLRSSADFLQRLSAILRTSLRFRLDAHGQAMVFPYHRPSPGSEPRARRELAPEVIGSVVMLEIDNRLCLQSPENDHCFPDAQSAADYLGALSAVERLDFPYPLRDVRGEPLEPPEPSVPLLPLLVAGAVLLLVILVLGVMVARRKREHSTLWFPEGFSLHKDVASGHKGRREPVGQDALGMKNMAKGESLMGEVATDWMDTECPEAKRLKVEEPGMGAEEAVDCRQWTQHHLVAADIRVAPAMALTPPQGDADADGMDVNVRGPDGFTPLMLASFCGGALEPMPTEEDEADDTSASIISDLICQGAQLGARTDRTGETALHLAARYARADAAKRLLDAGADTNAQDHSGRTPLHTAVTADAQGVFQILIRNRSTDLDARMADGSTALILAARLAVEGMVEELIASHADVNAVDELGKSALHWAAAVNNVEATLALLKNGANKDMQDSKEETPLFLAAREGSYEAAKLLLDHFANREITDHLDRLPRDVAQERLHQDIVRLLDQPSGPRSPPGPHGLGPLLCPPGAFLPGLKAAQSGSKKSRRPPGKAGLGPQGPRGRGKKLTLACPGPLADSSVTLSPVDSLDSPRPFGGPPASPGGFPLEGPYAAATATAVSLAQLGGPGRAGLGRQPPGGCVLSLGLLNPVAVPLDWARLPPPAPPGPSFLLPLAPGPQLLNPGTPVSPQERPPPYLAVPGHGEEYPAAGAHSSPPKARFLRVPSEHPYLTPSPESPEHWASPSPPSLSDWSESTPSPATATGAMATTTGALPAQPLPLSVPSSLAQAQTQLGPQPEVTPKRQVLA
# [10] = small-molecule microarray binders of probe aEGFR, primary screen, biochemical, biotinylated probe, 635/667 nm fluorescence (AID 1097); details: higher = more signal;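 also: probe is a biotinylated anti-EGFR antibody binding compounds printed on slides; score combines fluorescence near 667 nm and signal to noise of each spot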
# [11] = system: Plasmodium falciparum Sir2 (PF13_0152, Sir2A); assay: pfSir2 binders on small-molecule microarrays, primary screen, biochemical, small-molecule microarray, 635 nm fluorescence (AID 1098); details: small-molecule microarray binding, fluorescence 635 nm; higher = more signal;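 also: score merges spot fluorescence intensity with its signal-to-noise ratio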
# [12] = small-molecule microarray binders of probe aDKK1, primary screen, biochemical, biotinylated probe, 635/667 nm fluorescence (AID 1099); details: higher = more signal;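 also: score merges 667nm spot fluorescence with signal to noise across triplicate slides; reference of the scale not given here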
# [13] = small-molecule microarray binders of probe aCHRDL2, primary screen, biochemical, biotinylated probe, 635/667 nm fluorescence (AID 1100); details: higher = more signal
# [14] = splicing luciferase reporter signal modulators, primary screen, spliceosome inhibition project, cell-based, HEK293, splice +/- reporter (AID 1101); details: luminescence, 24 h, higher = more signal, called active from +8 up or from −8 down;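 also: HEK293 cells carrying a splicing-competent luciferase reporter gene; test concentration not given here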
# [15] = target: Fibroblast growth factor 10 (Homo sapiens) (UniProt O15520); assay: FGF10 binders on small-molecule microarrays, primary screen, biochemical, small-molecule microarray, 635 nm fluorescence (AID 1102); details: FGF10 binding, fluorescence 635 nm, higher = more signal
# Chain of Fibroblast growth factor 10 (Homo sapiens) (O15520 whole entry, looked up): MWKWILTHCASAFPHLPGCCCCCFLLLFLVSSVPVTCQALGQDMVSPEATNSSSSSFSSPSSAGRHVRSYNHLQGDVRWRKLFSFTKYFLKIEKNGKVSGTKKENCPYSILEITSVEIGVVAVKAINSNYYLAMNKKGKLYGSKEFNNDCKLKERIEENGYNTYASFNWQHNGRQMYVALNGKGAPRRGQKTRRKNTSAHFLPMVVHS
# [16] = system: glycogen synthase kinase-3 (GSK3A per assay name; protocol says GSK3B); assay: GSK3 binders on small-molecule microarrays, primary screen, biochemical, small-molecule microarray, 635 nm fluorescence, GSK3A (AID 1103); details: small-molecule microarray binding, fluorescence 635 nm; higher = more signal; also: the record names both GSK3A and GSK3B
# [17] = target: Epidermal growth factor receptor (Homo sapiens) (UniProt P00533); assay: EGFR binders on small-molecule microarrays, primary screen, biochemical, small-molecule microarray, 635 nm fluorescence (AID 1104); details: EGFR binding, higher = more signal;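 also: score merges 667 nm emission intensity with spot signal to noise over triplicate slides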
# Chain of Epidermal growth factor receptor (Homo sapiens) (P00533 whole entry, looked up): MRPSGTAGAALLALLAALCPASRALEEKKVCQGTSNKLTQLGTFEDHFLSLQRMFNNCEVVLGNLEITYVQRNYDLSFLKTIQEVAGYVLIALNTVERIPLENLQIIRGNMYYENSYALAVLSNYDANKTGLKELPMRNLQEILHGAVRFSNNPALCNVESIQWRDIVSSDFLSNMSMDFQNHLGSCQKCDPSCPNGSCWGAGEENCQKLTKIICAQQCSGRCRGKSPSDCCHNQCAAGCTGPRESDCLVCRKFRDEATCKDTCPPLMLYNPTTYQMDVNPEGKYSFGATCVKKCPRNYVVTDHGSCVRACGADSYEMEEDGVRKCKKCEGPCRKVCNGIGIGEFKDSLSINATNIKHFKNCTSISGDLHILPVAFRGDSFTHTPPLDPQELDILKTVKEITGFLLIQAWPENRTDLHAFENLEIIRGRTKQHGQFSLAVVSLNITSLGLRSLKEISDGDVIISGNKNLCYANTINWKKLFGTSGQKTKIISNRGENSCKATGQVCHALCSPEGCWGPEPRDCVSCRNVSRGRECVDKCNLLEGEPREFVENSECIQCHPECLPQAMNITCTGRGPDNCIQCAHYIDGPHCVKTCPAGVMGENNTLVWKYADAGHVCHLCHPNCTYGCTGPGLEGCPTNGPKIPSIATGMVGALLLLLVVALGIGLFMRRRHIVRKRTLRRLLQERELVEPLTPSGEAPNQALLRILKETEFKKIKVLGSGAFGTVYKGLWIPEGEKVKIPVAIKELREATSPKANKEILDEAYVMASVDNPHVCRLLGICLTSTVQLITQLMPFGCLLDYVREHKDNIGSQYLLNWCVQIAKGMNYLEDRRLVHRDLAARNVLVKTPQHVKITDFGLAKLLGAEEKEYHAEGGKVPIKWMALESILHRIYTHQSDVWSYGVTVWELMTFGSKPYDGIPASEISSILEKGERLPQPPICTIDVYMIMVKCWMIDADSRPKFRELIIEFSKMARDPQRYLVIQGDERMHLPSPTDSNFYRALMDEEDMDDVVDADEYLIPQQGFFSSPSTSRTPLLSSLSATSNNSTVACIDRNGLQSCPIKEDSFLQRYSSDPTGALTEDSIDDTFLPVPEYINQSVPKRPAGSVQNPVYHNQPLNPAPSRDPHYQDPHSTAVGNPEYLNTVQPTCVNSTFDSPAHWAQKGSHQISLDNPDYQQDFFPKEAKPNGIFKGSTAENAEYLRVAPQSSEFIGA
# [18] = target: Follistatin-related protein 3 (Homo sapiens) (UniProt O95633); assay: FSTL3 binders on small-molecule microarrays, primary screen, biochemical, small-molecule microarray, 635 nm fluorescence (AID 1105); details: FSTL3 binding, higher = more signal;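 also: score merges emission near 667 nm and signal to noise per printed spot across three slides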
# Chain of Follistatin-related protein 3 (Homo sapiens) (O95633 whole entry, looked up): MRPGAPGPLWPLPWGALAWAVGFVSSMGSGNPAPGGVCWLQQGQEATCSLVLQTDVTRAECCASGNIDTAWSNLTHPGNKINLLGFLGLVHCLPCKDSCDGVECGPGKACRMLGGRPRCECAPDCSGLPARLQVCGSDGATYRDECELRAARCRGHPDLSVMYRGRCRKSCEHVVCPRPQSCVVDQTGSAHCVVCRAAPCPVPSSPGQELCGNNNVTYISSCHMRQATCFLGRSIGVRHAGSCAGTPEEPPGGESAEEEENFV
# [19] = target: Dickkopf-related protein 1 (Homo sapiens) (UniProt O94907); assay: DKK1 binders on small-molecule microarrays, primary screen, biochemical, small-molecule microarray, 635 nm fluorescence scan (AID 1106); details: DKK1 binding, higher = more signal;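 also: score merges emission near 667 nm with signal to noise over three replicate slides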
# Chain of Dickkopf-related protein 1 (Homo sapiens) (O94907 whole entry, looked up): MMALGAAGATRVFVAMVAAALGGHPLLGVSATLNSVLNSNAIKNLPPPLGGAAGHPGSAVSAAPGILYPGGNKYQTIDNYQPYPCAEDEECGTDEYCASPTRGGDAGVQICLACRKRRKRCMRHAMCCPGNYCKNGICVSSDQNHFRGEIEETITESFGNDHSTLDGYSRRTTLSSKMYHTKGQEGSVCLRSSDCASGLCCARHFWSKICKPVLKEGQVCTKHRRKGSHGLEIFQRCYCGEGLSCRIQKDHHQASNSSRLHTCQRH
# [20] = system: Inhibin beta A chain (activin A); assay: INHBA (activin A) binders on microarrays, primary screen, biochemical, small-molecule microarray, 635 nm fluorescence scan (AID 1107); details: small-molecule microarray binding, higher = more signal;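 also: mouse activin A protein probed at 4.33 µg/mL on printed slides; score merges bound-protein fluorescence near 667 nm with spot signal-to-noise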
SMILES,composite z-score [1],z-score [2],z-score [3],z-score [4],composite z-score [5],z-score [6],composite z-score [7],composite z-score [8],composite z-score [9],composite z-score [10],composite z-score [11],composite z-score [12],composite z-score [13],z-score [14],composite z-score [15],composite z-score [16],composite z-score [17],composite z-score [18],composite z-score [19],composite z-score [20]
[N-]=[N+]=Nc1ccccc1[C@@H]1OC(c2ccc(OCCCO)cc2)=N[C@]1(Cc1ccccc1)C(=O)NCCN1CCOCC1,0.547,-0.312 (inactive),-1.36 (inactive),0.152 (inactive),3.51,0.382 (inactive),0.0787,0.762,1.09,-0.0106,0.669,0.652,0.825,-0.299 (inactive),1.1,0.774,-0.04,0.952,-0.326,0.33
CCCN1C(=O)[C@]2(CCC(=O)OC(C)(C)C)N=C(c3ccc(OCCCO)cc3)O[C@@H]2c2ccccc21,1.52,-1.93 (inactive),-0.474 (inactive),1.5 (inactive),1.62,0.916 (inactive),0.151,1.37,0.571,-0.134,0.715,0.173,1.16,0.0554 (inactive),1.31,1.21,-0.413,0.299,-0.175,1.31
COC(=O)[C@@]1(Cc2ccccc2)[C@H]2c3cc(C(=O)N4CCCC4)n(Cc4ccc(OC)c(OC)c4)c3C[C@H]2CN1C(=O)c1ccccc1,0.632,0.49 (inactive),1.06 (inactive),1.45 (inactive),3.5,-0.0046 (inactive),0.666,0.0245,1.14,0.403,0.491,1.14,1.2,-2.9 (inactive),0.971,1.06,0.122,0.985,-0.823,0.763
C[C@]1(C(=O)O)c2ccccc2C(=O)N(Cc2cc(F)cc(C(F)(F)F)c2)[C@H]1c1ccc(CO)cc1,0.413,-0.994 (inactive),-1.3 (inactive),-1.9 (inactive),1.64,0.581 (inactive),-0.153,1.04,0.137,-0.115,1.64,-0.0944,0.249,0.395 (inactive),0.139,-0.429,0.213,0.0304,-0.336,0.561
